High-throughput results deposited in PubChem by several laboratories.
In the library only some 3.7% were active in any assay of this set; here they are far more common.
MazEF act – activators of E. coli MazEF toxin-antitoxin RNase, primary screen, biochemical, fluorescence, uHTS; FAM/BHQ RNA-DNA oligo cleavage fluorescence, 5 h; activation, % at 20 µM; 350,000 tested, 0.32% active; Endoribonuclease toxin MazF (Escherichia coli (strain K12)), P0AE70; in the data active = activation above about 50%
BoNT-F LC inh – BoNT/F light chain protease inhibitors, primary screen, biochemical, flow cytometry, MLPCN library; Multiplex microsphere protease cleavage assay; Botulinum neurotoxin type F light chain protease (Clostridium botulinum); AID 588497, 2011; 360,000 tested, 0.22% active; inhibition, % at 10 µM; in the data active = inhibition above about 35%, passing the limit was not always enough; inconclusive = no clear call, values can overlap the other calls; note: plate controls were buffer without enzyme for full effect and enzyme alone for no effect
BoNT-A LC inh2 – BoNT/A light chain protease inhibitors, primary screen, biochemical, flow cytometry, MLPCN library; multiplex microsphere protease substrate cleavage; inhibition, % at 10 µM; Botulinum neurotoxin type A light chain protease (Clostridium botulinum A str. ATCC 3502); 360,000 tested, 0.17% active; note: plate controls were buffer without enzyme for full effect and enzyme alone for no effect
Autofluor counter – flagged as autofluorescent in microsphere protease counterscreen | compound autofluorescence counterscreen, microsphere flow cytometry; stronger effect = higher value | fluorescence intensity (concentration not given with the values) | 360,000 tested, 3.1% active | AID 624483; in the data active = fluorescence intensity above about 16000; inconclusive = no clear call, values can overlap the other calls
Anthrax LF prot – Bacillus anthracis LF protease inhibitors, primary screen, biochemical, multiplex microsphere, MLPCN library; Lethal factor (Bacillus anthracis), P15917; multiplex microsphere protease cleavage assay; inhibition, % at 10 µM; 360,000 tested, 0.12% active; AID 588501, 2011; note: plate controls were buffer without enzyme for full effect and enzyme alone for no effect
* marks the source's active call; other numbers are inactive results. Cut-off read from the data, not from the text of the source, unless noted: active = inhibition above about 30%; inconclusive = no clear call, values can overlap the other calls; inactive = below that.

Screening CN(C)CCOc1ncnc2c1oc1ccccc12 returned MazEF act -9, BoNT-F LC inh 3, BoNT-A LC inh2 3, Autofluor counter 18425* and Anthrax LF prot 0.
`Clc1ccccc1-c1ccc2nccn2c1` gave BoNT-F LC inh 4, BoNT-A LC inh2 0, Autofluor counter 3681 and Anthrax LF prot 2.
Screening O=C(Nc1ccc2c(c1)oc1ccccc12)c1ccc2c(c1)OCO2 returned MazEF act -17, BoNT-F LC inh -1, BoNT-A LC inh2 1, Autofluor counter 8804 and Anthrax LF prot -9.
O=C1CC(N2CCC(c3nc4ccccc4s3)CC2)C(=O)N1Cc1ccccc1 (configuration not stated) was read as MazEF act -6, BoNT-F LC inh -2, BoNT-A LC inh2 -1, Autofluor counter 23583* and Anthrax LF prot -5.
For COc1nc(NC2OC(CO)C(O)C(O)C2O)c(N)c(=O)[nH]1 (configuration not stated) the results were MazEF act -42, BoNT-F LC inh -5, BoNT-A LC inh2 0, Autofluor counter 3687 and Anthrax LF prot -2.
`COc1ccc(S(=O)(=O)Nc2ccc3c(c2)C(=O)N([C@@H](C)CO)C[C@@H](C)[C@H](CN(C)S(=O)(=O)c2ccc(F)cc2)OCCCC[C@H](C)O3)cc1` gave MazEF act -1, BoNT-F LC inh -2, BoNT-A LC inh2 0, Autofluor counter 3233 and Anthrax LF prot -1.
CCOC(=O)N1CCN(C(=O)CSCC(=O)Nc2nc(-c3ccccc3)cs2)CC1 was read as MazEF act -6, BoNT-F LC inh -2, BoNT-A LC inh2 0, Autofluor counter 23127* and Anthrax LF prot -1.
CNC(=O)C1CC(=O)N(Cc2ccccc2)C(=Nc2ccc(OC)cc2)S1 (configuration not stated) was read as MazEF act -3, BoNT-F LC inh -4, BoNT-A LC inh2 inconclusive, Autofluor counter 23832* and Anthrax LF prot -1.
Screening CC1(C)OC(=O)C2=C(C[C@@H](C3CC3)O[C@@H]2C2CC2)O1 returned BoNT-F LC inh 0, BoNT-A LC inh2 -1, Autofluor counter 6372 and Anthrax LF prot -2.
Cn1cc(-c2coc3c(C(=O)NCc4ccco4)cccc23)cn1 was read as BoNT-F LC inh -38, BoNT-A LC inh2 -2, Autofluor counter 3921 and Anthrax LF prot -10.
For Nc1c(S(=O)(=O)c2ccccc2)cnc2c(-c3ccc(F)cc3)cnn12 the results were MazEF act 11, BoNT-F LC inh 6, BoNT-A LC inh2 4, Autofluor counter 15012 and Anthrax LF prot -3.
`OC[C@@H]1CN(Cc2ccc(Cl)cc2)C[C@H](n2cnc3c(N4CCN(c5ccccc5)CC4)ncnc32)O1` gave BoNT-F LC inh 2, BoNT-A LC inh2 0, Autofluor counter 3724 and Anthrax LF prot -3.
Screening Clc1ccc(OCc2nn3c(C4CCCCC4)nnc3s2)c(Cl)c1 returned MazEF act -10, BoNT-F LC inh -4, BoNT-A LC inh2 -3, Autofluor counter 22251* and Anthrax LF prot -1.
Cc1cccc(C)c1NC(=O)CSc1nnc(Cn2nnc(-c3ccccc3)n2)n1-c1ccccc1 was read as MazEF act -4, BoNT-F LC inh 0, BoNT-A LC inh2 inconclusive, Autofluor counter 19692* and Anthrax LF prot 1.
Screening Cc1ccc(C(=O)OCC(=O)NC2CCCC(C)C2C)cc1S(=O)(=O)N1CCCCC1 (configuration not stated) returned MazEF act 4, BoNT-F LC inh 2, BoNT-A LC inh2 0, Autofluor counter 8861 and Anthrax LF prot -2.
`N#CC(C(=O)NCc1ccccc1)c1nc2ccccc2nc1N1CCCC1` (configuration not stated) gave MazEF act active, BoNT-F LC inh 12, BoNT-A LC inh2 3, Autofluor counter 2673 and Anthrax LF prot 5.
Cn1c(=O)[nH]c(=O)c2c1nc(N1CCN(Cc3ccccc3)CC1)n2CCSc1ncccn1 was read as MazEF act 6, BoNT-F LC inh -3, BoNT-A LC inh2 0, Autofluor counter 4502 and Anthrax LF prot -7.
CCOC(=O)c1cnn(CCOC(=O)c2cccs2)c1NC(=O)c1cccs1 was read as MazEF act -5, BoNT-F LC inh 3, BoNT-A LC inh2 1, Autofluor counter 22411* and Anthrax LF prot 0.
Screening COc1cccc(-c2nnn(CC(=O)NC3CCCC3)n2)c1OC returned MazEF act 3, BoNT-F LC inh 0, BoNT-A LC inh2 -1, Autofluor counter 16511* and Anthrax LF prot -5.
Screening CN=C1S/C(=C\c2cc(C)n(-c3ccccc3F)c2C)C(=O)N1C returned MazEF act 0, BoNT-F LC inh 7, BoNT-A LC inh2 4, Autofluor counter 20537* and Anthrax LF prot -2.
For O=C(Nc1cc(C(=O)N2CCCC2)ccc1N1CCCC1)c1ccccc1F the results were MazEF act -1, BoNT-F LC inh -2, BoNT-A LC inh2 0, Autofluor counter 9877 and Anthrax LF prot 0.
Screening COc1ccccc1N=Cc1c(C)c(C#N)c2[nH]c3ccccc3n2c1=O returned MazEF act 143*, BoNT-F LC inh -3, BoNT-A LC inh2 1, Autofluor counter 4603 and Anthrax LF prot 0.
CC(C)Sc1nnc([C@@H](N)Cc2c[nH]c3ccccc23)o1 was read as MazEF act -3, BoNT-F LC inh 2, BoNT-A LC inh2 inconclusive, Autofluor counter 18809* and Anthrax LF prot -5.
Screening CC(NS(=O)(=O)c1cccc(C(=O)NCc2ccncc2)c1)c1ccccc1 (configuration not stated) returned MazEF act -2, BoNT-F LC inh -14, BoNT-A LC inh2 0, Autofluor counter 3649 and Anthrax LF prot -5.
COc1cccc(S(=O)(=O)N(C)C[C@@H]2OCc3cnnn3CCCC(=O)N([C@@H](C)CO)C[C@H]2C)c1 was read as MazEF act 7, BoNT-F LC inh -3, BoNT-A LC inh2 0, Autofluor counter 2939 and Anthrax LF prot -10.
`CC(=O)Oc1ccc(NC(=O)C2CCCCC2)c(C(=O)O)c1` gave MazEF act 7, BoNT-F LC inh 4, BoNT-A LC inh2 5, Autofluor counter 20737* and Anthrax LF prot -3.
`Cn1cccc1Cc1nnc(SCC(=O)NCc2ccco2)n1-c1ccc(F)cc1` gave MazEF act 2, BoNT-F LC inh 4, BoNT-A LC inh2 inconclusive, Autofluor counter 22151* and Anthrax LF prot -6.
`COC(=O)C(C)Sc1nnc(-c2ccncc2)o1` (configuration not stated) gave MazEF act 4, BoNT-F LC inh -2, BoNT-A LC inh2 inconclusive, Autofluor counter 21757* and Anthrax LF prot -5.
For CCCCNc1nc2c(c(=O)[nH]c(=O)n2C)n1CCCc1ccccc1 the results were MazEF act 2, BoNT-F LC inh 1, BoNT-A LC inh2 0, Autofluor counter 3950 and Anthrax LF prot 2.
